Reference: PubChem BioAssay AID1159580 (chemical genetic matrix, 2015)
Hit rate of the full screen: of about 5,500 compounds, about 2,000 (36%) were called active. Not shown: some 18% with an inconclusive outcome. No stated cut-off is given here; in the data, active means normalized growth mostly below about 0.91 (no sharp cut-off); inconclusive means no clear call, values can overlap the other calls; inactive means mostly above about 0.92. The list shows a part of the results.

Test: chemical genetic growth profiling, strain panel (AID 1159580);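 further: tested at 20 µM; growth read once vehicle control cultures reached saturation at 30 °C; 1 = growth at the plate median or of vehicle wells; lower values mean less growth of the strain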
Details: S. cerevisiae deletion strains, growth OD

Measured: normalized growth

CC(C)NCC(O)COc1ccc(COCCOC(C)C)cc1 (stereo not given)
inactive: locus YAL021C, strain ccr4, hits give low values 1 | locus YAL026C, strain drs2, hits give low values 1.01 | locus YAL030W, strain snc1, hits give low values 0.998 | locus YBL061C, strain skt5, hits give low values 0.997 | locus YBR009C, strain hhf1, hits give low values 0.998 | locus YBR023C, strain chs3, hits give low values 0.998 | locus YBR171W, strain sec66, hits give low values 1 | locus YBR231C, strain swc5, hits give low values 1 | locus YBR279W, strain paf1, hits give low values 1 | locus YCL011C, strain gbp2, hits give low values 1.01 | locus YCL016C, strain dcc1, hits give low values 0.999 | locus YCL061C, strain MRC1, hits give low values 1 | locus YCL069W, strain vba3, hits give low values 1 | locus YCR088W, strain abp1, hits give low values 0.997 | locus YDL005C, strain med2, hits give low values 1 | locus YDL040C, strain nat1, hits give low values 1 | locus YDR001C, strain nth1, hits give low values 1.01 | locus YDR069C, strain doa4, hits give low values 1.02 | locus YDR137W, strain rgp1, hits give low values 1.02 | locus YDR159W, strain sac3, hits give low values 0.979 | locus YDR195W, strain ref2 0.97 | locus YDR297W, strain sur2, hits give low values 1.01 | locus YDR334W, strain swr1, hits give low values 1 | locus YDR335W, strain msn5, hits give low values 1 | locus YDR392W, strain spt3, hits give low values 0.947 | locus YEL003W, strain gim4, hits give low values 1 | locus YEL037C, strain rad23, hits give low values 1.02 | locus YEL061C, strain CIN8 (second series), hits give low values 1 | locus YER015W, strain faa2, hits give low values 0.995 | locus YER016W, strain bim1, hits give low values 0.988 | locus YER111C, strain swi4, hits give low values 1 | locus YER155C, strain BEM2 (second series), hits give low values 1 | locus YFR010W, strain ubp6, hits give low values 1.03 | locus YGL167C, strain pmr1, hits give low values 1.01 | locus YGL173C, strain kem1, hits give low values 1 | locus YGL227W, strain vid30, hits give low values 1 | locus YGL240W, strain doc1, hits give low values 1 | locus YGL253W, strain hxk2, hits give low values 0.999 | locus YHR013C, strain ard1, hits give low values 0.995 | locus YHR027C, strain rpn1, hits give low values 0.999 | locus YHR030C, strain SLT2, hits give low values 1.04 | locus YHR079C, strain IRE1, hits give low values 1.05 | locus YHR142W, strain chs7, hits give low values 1.01 | locus YJL092W, strain hpr5, hits give low values 0.994 | locus YJL095W, strain BCK1 (second series), hits give low values 1 | locus YJL095W, strain BCK1, hits give low values 0.976 | locus YJL115W, strain asf1, hits give low values 0.999 | locus YJL129C, strain trk1, hits give low values 1 | locus YJL154C, strain vps35, hits give low values 1.01 | locus YJL164C, strain tpk1, hits give low values 1.01 | locus YJL166W, strain qcr8, hits give low values 1.01 | locus YJL187C, strain SWE1, hits give low values 1.01 | locus YJR066W, strain TOR1, hits give low values 0.987 | locus YKL160W, strain elf1, hits give low values 1 | locus YKR026C, strain gcn3, hits give low values 0.986 | locus YKR091W, strain srl3, hits give low values 1 | locus YLL001W, strain dnm1, hits give low values 0.983 | locus YLL026W, hits give low values 0.998 | locus YLL041C, strain sdh2, hits give low values 1 | locus YLR027C, strain aat2, hits give low values 0.998 | locus YLR113W, strain HOG1, hits give low values 0.984 | locus YLR221C, strain rsa3, hits give low values 1.01 | locus YLR258W, strain gsy2, hits give low values 0.999 | locus YLR262C, strain YPT6 (second series), hits give low values 1.01 | locus YLR320W, strain mms22, hits give low values 0.999 | locus YLR342W, strain FKS1, hits give low values 1 | locus YLR357W, strain rsc2, hits give low values 0.982 | locus YLR370C, strain arc18, hits give low values 1 | locus YLR384C, strain iki3, hits give low values 0.999 | locus YML120C, strain ndi1, hits give low values 0.984 | locus YMR058W, strain fet3, hits give low values 1.01 | locus YMR125W, strain sto1, hits give low values 0.994 | locus YMR129W, hits give low values 1 | locus YMR205C, strain PFK2, hits give low values 0.981 | locus YMR231W, strain pep5, hits give low values 0.998 | locus YNL071W, strain lat1, hits give low values 1.01 | locus YNL183C, strain NPR1, hits give low values 0.996 | locus YNL209W, strain ssb2, hits give low values 1 | locus YNL248C, strain rpa49, hits give low values 0.999 | locus YNL322C, strain KRE1 (second series), hits give low values 0.987 | locus YNR049C, strain mso1, hits give low values 1 | locus YOR001W, strain rrp6, hits give low values 1 | locus YOR070C, strain gyp1, hits give low values 1.01 | locus YOR080W, strain dia2, hits give low values 0.997 | locus YOR083W, strain WHI5, hits give low values 1 | locus YOR106W, strain vam3, hits give low values 1.01 | locus YOR231W, strain MKK1, hits give low values 1.03 | locus YOR265W, strain rbl2, hits give low values 1.03 | locus YOR270C, strain vph1, hits give low values 1.01 | locus YOR290C, strain snf2, hits give low values 1 | locus YPL051W, strain arl3, hits give low values 1 | locus YPL078C, strain atp4, hits give low values 1.01 | locus YPL106C, strain sse1, hits give low values 1 | locus YPL240C, strain hsp82, hits give low values 1.01 | locus YPL256C, strain CLN2, hits give low values 1.03
